# Experiments:
# Assay in all cases: DAPPL (digital affinity profiling via proximity ligation, sequencing); 10 mM Tris-HCl pH 7.5, 50 mM NaCl, 1 mM DTT, 4% glycerol, room temperature, 30 min; GST-TFs on glutathione beads, 16-mer random dsDNA library, 0.1% formaldehyde crosslink after washing; high values mean tight binding
# FLI1 = molecular target: T1, FLI1 (Homo sapiens, UniProt Q01543 1-452); conditions: protein: recombinant; tags: N-terminal GST; dsDNA, one strand shown
# T1 sequence: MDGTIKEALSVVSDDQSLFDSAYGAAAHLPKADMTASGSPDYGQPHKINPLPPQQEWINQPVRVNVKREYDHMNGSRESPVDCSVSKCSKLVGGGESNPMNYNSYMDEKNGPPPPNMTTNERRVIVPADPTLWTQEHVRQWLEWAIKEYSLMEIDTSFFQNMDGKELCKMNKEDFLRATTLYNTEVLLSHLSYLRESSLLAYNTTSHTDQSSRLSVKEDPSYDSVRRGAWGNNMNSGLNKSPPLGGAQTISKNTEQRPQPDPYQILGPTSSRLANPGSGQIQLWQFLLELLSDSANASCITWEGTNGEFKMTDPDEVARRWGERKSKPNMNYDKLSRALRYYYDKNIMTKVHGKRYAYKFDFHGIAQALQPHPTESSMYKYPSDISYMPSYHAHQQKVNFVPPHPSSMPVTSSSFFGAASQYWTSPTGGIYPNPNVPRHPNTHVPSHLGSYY
# Procedure, shortened: (§1)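 GST fusions of human transcription factors were expressed in yeast and captured with glutathione beads. Once given DNA barcodes and pooled alongside a tag-only sample, they were incubated for 30 min at room temperature with 200 nmole of a random double-stranded 16-mer DNA library in Tris/NaCl/DTT/glycerol buffer, then washed, crosslinked (0.1% formaldehyde), proximity-ligated, PCR-amplified and sequenced on an Illumina NextSeq500. The binding signal of each hexamer is its read frequency for a factor divided by its frequency for the tag-only sample.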
# ELK1 = molecular target: T2, ELK1 (Homo sapiens, UniProt P19419 1-428); conditions: protein: recombinant; tags: N-terminal GST; dsDNA, one strand shown
# T2 sequence: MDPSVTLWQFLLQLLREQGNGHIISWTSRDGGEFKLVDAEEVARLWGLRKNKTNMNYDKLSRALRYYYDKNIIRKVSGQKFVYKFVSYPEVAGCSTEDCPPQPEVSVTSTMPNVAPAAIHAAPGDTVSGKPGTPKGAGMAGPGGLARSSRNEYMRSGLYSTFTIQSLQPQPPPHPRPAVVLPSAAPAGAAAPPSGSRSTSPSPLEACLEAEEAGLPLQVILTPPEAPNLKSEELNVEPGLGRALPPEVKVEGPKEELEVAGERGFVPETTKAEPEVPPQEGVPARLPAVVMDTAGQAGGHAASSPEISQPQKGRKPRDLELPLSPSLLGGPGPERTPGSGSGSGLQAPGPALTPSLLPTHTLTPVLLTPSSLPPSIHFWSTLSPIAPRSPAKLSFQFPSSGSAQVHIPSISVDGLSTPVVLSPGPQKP
# Procedure, shortened: as §1
# GABPA = molecular target: T3, GABPA (Homo sapiens, UniProt Q06546 1-454); conditions: protein: recombinant; tags: N-terminal GST; dsDNA, one strand shown
# T3 sequence: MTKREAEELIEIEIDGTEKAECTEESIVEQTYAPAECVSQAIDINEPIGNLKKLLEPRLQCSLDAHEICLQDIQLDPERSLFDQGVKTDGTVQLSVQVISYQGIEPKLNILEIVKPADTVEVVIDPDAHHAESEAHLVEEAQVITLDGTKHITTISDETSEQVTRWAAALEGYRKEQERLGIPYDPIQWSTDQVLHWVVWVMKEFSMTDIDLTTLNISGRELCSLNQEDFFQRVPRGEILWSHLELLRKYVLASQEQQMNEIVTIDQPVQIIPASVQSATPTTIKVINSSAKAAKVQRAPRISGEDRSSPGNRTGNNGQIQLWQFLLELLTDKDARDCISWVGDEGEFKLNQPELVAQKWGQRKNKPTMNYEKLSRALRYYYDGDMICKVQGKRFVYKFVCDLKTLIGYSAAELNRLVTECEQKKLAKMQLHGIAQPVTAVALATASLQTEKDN
# Procedure, shortened: as §1
# ERG = molecular target: T4, ERG (Homo sapiens, UniProt P11308 1-479); conditions: protein: recombinant; tags: N-terminal GST; dsDNA, one strand shown
# T4 sequence: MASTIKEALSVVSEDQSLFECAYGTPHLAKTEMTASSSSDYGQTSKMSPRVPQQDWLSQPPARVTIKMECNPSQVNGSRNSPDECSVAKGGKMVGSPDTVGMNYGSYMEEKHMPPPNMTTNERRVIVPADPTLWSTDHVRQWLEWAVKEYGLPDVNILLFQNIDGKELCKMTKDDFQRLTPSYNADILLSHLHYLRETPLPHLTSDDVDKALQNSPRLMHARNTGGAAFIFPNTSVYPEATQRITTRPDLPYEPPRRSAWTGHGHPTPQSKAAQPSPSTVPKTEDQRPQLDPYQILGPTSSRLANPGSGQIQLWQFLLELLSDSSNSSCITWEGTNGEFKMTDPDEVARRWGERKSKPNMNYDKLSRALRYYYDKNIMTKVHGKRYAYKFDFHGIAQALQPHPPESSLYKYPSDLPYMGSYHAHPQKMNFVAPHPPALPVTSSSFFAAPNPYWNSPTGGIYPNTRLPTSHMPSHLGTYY
# Procedure, shortened: as §1
# ELF1 = ELF1 (Homo sapiens, UniProt P32519 1-619); conditions: protein: recombinant; tags: N-terminal GST; dsDNA, one strand shown
# Procedure, shortened: as §1
# EHF = molecular target: T5, EHF (Homo sapiens, UniProt Q9NZC4 1-300); conditions: protein: recombinant; tags: N-terminal GST; dsDNA, one strand shown
# T5 sequence: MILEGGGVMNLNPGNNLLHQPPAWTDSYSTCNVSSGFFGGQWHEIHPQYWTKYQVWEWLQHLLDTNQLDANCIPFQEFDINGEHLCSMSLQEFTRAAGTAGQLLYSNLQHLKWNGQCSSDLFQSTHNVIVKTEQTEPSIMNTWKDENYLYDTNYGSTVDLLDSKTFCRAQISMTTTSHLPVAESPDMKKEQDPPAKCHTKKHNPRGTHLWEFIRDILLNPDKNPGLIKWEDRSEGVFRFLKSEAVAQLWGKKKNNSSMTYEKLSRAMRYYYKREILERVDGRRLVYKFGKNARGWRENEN
# Procedure, shortened: as §1
# SPI1 = SPI1 (Homo sapiens, UniProt P17947 1-270); conditions: protein: recombinant; tags: N-terminal GST; dsDNA, one strand shown
# Procedure, shortened: as §1
# SPIB = SPIB (Homo sapiens, UniProt Q01892 1-262); conditions: protein: recombinant; tags: N-terminal GST; dsDNA, one strand shown
# Procedure, shortened: as §1
# ELK3 = molecular target: T6, ELK3 (Homo sapiens, UniProt P41970 1-407); conditions: protein: recombinant; tags: N-terminal GST; dsDNA, one strand shown
# T6 sequence: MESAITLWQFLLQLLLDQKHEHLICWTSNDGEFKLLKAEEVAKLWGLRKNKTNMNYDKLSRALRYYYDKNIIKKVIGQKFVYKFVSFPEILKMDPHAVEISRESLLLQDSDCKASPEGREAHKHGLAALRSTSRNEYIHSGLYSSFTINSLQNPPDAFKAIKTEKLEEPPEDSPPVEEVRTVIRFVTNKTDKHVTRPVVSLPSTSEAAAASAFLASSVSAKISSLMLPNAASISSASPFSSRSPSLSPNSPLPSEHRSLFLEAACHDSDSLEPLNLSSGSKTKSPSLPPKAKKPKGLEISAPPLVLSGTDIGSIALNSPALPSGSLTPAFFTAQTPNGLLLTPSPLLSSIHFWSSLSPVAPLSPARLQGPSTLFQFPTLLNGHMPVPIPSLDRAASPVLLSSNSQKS
# Procedure, shortened: as §1
# FEV = molecular target: T7, FEV (Homo sapiens, UniProt Q99581 1-238); conditions: protein: recombinant; tags: N-terminal GST; dsDNA, one strand shown
# T7 sequence: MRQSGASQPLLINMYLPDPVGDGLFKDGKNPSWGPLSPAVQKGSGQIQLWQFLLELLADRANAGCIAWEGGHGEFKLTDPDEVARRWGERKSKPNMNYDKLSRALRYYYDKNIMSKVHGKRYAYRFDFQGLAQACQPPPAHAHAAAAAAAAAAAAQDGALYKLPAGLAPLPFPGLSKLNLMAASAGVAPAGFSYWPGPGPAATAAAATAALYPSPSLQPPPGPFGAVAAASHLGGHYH
# Procedure, shortened: as §1
# ETV5 = ETV5 (Homo sapiens, UniProt P41161 1-510); conditions: protein: recombinant; tags: N-terminal GST; dsDNA, one strand shown
# Procedure, shortened: as §1
# HSF1 = HSF1 (Homo sapiens, UniProt Q00613 1-529); conditions: protein: recombinant; tags: N-terminal GST; chain copies: 3; dsDNA, one strand shown
# Procedure, shortened: as §1
# SPIC = molecular target: T8, SPIC (Homo sapiens, UniProt Q8N5J4 1-248); conditions: protein: recombinant; tags: N-terminal GST; dsDNA, one strand shown
# T8 sequence: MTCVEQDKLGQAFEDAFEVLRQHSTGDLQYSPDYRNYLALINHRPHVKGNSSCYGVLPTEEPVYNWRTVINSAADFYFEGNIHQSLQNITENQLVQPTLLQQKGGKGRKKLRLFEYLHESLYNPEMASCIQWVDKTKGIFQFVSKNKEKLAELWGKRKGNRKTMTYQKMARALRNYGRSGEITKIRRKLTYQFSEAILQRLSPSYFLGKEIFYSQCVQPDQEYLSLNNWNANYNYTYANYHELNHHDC
# Procedure, shortened: as §1
# ELF4 = ELF4 (Homo sapiens, UniProt Q99607 1-663); conditions: protein: recombinant; tags: N-terminal GST; dsDNA, one strand shown
# Procedure, shortened: as §1
# ELK4 = molecular target: T9, ELK4 (Homo sapiens, UniProt P28324-2 1-405); conditions: protein: recombinant; tags: N-terminal GST; dsDNA, one strand shown
# T9 sequence: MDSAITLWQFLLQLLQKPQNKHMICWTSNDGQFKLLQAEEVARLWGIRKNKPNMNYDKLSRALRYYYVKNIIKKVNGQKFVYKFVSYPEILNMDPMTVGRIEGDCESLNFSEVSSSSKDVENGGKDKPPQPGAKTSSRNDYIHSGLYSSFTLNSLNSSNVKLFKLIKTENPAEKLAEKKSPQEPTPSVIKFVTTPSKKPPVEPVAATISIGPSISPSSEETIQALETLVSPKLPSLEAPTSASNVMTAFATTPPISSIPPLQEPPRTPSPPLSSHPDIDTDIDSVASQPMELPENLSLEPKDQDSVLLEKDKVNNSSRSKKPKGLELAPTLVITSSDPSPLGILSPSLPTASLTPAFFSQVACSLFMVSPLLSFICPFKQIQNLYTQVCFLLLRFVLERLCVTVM
# Procedure, shortened: as §1
# ETV2 = molecular target: T10, ETV2 (Homo sapiens, UniProt O00321 1-342); conditions: protein: recombinant; tags: N-terminal GST; dsDNA, one strand shown
# T10 sequence: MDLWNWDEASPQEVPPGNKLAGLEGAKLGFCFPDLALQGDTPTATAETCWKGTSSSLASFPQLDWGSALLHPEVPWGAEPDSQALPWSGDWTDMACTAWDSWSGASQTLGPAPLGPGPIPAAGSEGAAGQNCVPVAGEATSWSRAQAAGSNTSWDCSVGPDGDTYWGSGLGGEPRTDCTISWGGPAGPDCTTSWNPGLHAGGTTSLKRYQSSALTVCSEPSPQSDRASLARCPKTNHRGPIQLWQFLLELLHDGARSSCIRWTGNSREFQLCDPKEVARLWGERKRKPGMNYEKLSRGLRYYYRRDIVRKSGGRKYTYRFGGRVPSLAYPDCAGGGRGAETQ
# Procedure, shortened: as §1
# ELF3 = molecular target: T11, ELF3 (Homo sapiens, UniProt P78545 1-371); conditions: protein: recombinant; tags: N-terminal GST; dsDNA, one strand shown
# T11 sequence: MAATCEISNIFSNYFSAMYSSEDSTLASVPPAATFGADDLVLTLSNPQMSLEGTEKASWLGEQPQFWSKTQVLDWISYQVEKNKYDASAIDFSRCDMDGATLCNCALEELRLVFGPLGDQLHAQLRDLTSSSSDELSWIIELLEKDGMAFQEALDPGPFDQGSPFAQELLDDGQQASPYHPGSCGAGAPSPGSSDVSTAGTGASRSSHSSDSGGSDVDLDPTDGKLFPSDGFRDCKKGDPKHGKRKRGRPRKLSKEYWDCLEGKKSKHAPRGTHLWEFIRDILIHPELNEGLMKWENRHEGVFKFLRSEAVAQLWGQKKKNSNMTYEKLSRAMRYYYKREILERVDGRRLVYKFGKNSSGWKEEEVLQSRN
# Procedure, shortened: as §1
# CRX = CRX (Homo sapiens, UniProt O43186 1-299); conditions: protein: recombinant; tags: N-terminal GST; dsDNA, one strand shown
# Procedure, shortened: as §1
# ETV1 = ETV1 (Homo sapiens, UniProt P50549 1-477); conditions: protein: recombinant; tags: N-terminal GST; dsDNA, one strand shown
# Procedure, shortened: as §1
# Chain of SPIB (Q01892 whole entry): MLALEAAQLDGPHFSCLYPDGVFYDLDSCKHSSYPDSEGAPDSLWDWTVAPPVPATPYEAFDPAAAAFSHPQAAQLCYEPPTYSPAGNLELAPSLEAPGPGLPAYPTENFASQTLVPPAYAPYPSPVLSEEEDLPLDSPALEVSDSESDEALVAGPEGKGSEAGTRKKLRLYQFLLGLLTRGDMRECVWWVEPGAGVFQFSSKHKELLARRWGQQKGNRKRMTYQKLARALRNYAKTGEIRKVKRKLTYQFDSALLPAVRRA
# Chain of ELF1 (P32519 whole entry): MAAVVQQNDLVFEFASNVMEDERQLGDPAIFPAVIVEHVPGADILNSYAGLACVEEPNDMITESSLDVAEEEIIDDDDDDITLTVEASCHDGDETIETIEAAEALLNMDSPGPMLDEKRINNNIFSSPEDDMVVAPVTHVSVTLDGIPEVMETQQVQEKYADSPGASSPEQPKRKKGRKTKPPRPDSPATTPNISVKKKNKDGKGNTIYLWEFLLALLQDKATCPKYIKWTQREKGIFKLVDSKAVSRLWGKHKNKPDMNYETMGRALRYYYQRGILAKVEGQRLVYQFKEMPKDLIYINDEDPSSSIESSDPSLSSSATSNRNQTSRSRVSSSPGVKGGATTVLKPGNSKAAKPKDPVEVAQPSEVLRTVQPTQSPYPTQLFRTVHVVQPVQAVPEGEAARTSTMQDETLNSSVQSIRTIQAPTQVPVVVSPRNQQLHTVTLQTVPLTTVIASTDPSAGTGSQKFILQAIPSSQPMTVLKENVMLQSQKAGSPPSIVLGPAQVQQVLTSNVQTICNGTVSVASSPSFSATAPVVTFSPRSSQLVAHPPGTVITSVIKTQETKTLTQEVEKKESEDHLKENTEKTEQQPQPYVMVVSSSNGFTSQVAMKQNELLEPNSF
# Chain of CRX (O43186 whole entry): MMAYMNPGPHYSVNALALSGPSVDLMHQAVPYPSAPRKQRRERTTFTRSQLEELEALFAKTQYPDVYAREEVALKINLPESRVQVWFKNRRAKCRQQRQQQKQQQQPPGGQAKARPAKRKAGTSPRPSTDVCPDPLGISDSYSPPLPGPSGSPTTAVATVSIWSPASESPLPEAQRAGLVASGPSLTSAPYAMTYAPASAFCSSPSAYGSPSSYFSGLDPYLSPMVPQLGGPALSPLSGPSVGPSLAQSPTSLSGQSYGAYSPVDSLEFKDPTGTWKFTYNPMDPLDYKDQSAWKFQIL
# Chain of ETV5 (P41161 whole entry): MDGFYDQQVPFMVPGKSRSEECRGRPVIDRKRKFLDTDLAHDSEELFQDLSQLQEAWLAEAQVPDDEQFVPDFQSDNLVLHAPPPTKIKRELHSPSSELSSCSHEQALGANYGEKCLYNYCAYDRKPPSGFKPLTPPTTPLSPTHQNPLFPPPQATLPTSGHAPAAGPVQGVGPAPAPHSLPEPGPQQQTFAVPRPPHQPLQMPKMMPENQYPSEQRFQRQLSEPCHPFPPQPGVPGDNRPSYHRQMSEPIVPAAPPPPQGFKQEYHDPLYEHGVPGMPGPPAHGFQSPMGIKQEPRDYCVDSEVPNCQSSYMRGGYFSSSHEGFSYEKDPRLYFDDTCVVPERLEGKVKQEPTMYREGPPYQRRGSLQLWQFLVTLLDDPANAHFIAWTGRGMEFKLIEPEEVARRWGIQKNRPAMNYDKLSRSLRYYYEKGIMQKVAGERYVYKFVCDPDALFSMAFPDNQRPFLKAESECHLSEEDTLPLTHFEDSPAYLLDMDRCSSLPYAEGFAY
# Chain of HSF1 (Q00613 whole entry): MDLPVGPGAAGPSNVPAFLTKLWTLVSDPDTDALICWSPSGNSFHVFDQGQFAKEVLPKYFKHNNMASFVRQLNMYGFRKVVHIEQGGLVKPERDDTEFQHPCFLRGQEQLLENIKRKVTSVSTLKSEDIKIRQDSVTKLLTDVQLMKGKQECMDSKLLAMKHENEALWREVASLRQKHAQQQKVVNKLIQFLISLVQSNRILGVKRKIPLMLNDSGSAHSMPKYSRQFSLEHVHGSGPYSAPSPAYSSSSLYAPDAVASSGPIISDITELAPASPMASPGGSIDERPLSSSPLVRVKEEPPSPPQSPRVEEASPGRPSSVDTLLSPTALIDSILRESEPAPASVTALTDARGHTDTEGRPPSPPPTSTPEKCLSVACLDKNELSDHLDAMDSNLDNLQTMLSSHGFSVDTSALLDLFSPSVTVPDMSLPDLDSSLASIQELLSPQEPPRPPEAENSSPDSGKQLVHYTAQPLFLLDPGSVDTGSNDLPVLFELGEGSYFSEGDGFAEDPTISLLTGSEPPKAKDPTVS
# Chain of ETV1 (P50549 whole entry): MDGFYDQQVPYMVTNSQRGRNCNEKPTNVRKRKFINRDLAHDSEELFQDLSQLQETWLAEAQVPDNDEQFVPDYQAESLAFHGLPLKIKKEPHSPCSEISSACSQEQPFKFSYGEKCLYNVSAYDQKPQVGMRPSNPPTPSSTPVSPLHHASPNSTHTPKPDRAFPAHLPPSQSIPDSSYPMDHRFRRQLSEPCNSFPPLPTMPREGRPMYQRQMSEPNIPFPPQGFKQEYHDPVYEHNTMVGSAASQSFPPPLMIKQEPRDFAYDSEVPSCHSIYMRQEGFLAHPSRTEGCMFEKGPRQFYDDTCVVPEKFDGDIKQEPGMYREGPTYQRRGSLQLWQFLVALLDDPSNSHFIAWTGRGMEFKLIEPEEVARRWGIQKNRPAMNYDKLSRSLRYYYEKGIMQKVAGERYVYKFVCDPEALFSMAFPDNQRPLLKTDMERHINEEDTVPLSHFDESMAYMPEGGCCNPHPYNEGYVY
# Chain of ELF4 (Q99607 whole entry): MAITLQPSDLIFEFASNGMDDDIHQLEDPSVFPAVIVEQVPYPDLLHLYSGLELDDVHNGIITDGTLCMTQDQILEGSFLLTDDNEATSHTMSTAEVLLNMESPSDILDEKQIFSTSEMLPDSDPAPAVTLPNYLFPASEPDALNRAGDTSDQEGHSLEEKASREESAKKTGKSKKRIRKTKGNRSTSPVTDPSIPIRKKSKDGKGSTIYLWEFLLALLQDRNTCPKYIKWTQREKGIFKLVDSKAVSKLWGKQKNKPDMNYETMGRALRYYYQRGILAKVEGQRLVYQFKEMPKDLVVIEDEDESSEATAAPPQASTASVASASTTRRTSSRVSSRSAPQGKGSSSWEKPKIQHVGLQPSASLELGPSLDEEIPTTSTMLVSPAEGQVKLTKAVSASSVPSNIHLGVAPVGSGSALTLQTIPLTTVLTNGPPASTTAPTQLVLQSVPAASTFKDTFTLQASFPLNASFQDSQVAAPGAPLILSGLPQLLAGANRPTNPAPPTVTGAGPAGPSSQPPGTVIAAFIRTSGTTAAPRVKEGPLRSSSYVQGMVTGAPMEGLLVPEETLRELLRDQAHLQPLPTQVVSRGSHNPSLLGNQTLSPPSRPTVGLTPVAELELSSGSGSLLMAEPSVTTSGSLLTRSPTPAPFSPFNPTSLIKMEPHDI
sequence,measurement,setting,value
ACGCCT,binding signal,FLI1,"1.16 fold enrichment (6-mer frequency, TF over GST control)"
same,binding signal,ELK1,"1.24 fold enrichment (6-mer frequency, TF over GST control)"
same,binding signal,GABPA,"1.21 fold enrichment (6-mer frequency, TF over GST control)"
same,binding signal,ERG,"1.2 fold enrichment (6-mer frequency, TF over GST control)"
same,binding signal,ELF1,"1.29 fold enrichment (6-mer frequency, TF over GST control)"
same,binding signal,EHF,"1.12 fold enrichment (6-mer frequency, TF over GST control)"
same,binding signal,SPI1,"1.14 fold enrichment (6-mer frequency, TF over GST control)"
same,binding signal,SPIB,"1.2 fold enrichment (6-mer frequency, TF over GST control)"
same,binding signal,ELK3,"1.21 fold enrichment (6-mer frequency, TF over GST control)"
same,binding signal,FEV,"1.17 fold enrichment (6-mer frequency, TF over GST control)"
same,binding signal,ETV5,"1.2 fold enrichment (6-mer frequency, TF over GST control)"
same,binding signal,HSF1,"1.15 fold enrichment (6-mer frequency, TF over GST control)"
same,binding signal,SPIC,"1.25 fold enrichment (6-mer frequency, TF over GST control)"
same,binding signal,ELF4,"1.21 fold enrichment (6-mer frequency, TF over GST control)"
same,binding signal,ELK4,"1.09 fold enrichment (6-mer frequency, TF over GST control)"
same,binding signal,ETV2,"1.29 fold enrichment (6-mer frequency, TF over GST control)"
same,binding signal,ELF3,"1.12 fold enrichment (6-mer frequency, TF over GST control)"
same,binding signal,CRX,"1.08 fold enrichment (6-mer frequency, TF over GST control)"
same,binding signal,ETV1,"1.05 fold enrichment (6-mer frequency, TF over GST control)"

# From PMC7862700, “An all-to-all approach to the identification of sequence-specific readers for epigenetic DNA modifications on cytosine”
